Test results: ChEMBL document CHEMBL4513216, “Probing the Open Global Health Chemical Diversity Library for Multistage-Active Starting Points for Next-Generation Antimalarials” (ACS Infect Dis, 2020)
About 8,600 (12%) of roughly 69,000 compounds showed an effect of 50% or more. This is one part of a sample in which strong results are shown more often than they occur.

These molecules were tested on Plasmodium berghei (assay: Screen against P. berghei liver stage (PbLuc), transformed with Luciferase, at 10uM). Conditions: tested at 10 uM.
Format: functional, HepG2
Work on `COCC1c2c(cnn2CC2CC2)CCN1Cc1ccsc1` (stereo not drawn) yielded an INHIBITION of -37.9%. `CCn1nc(C)c(CCN2CC3(CCOC3)CCC2=O)c1C` (stereo not drawn) gave an INHIBITION of 56.6%. `CCOc1cc(CNC(=O)NC2CC=CC2)ccc1OC(F)F` showed an INHIBITION of 23.9%. `COCc1ccc(C(=O)N2CCOCC2c2ccc(C)o2)cc1` (stereo not drawn) gave an INHIBITION of 1.2%. In the case of `CCn1cc(CN2CCCN(C(=O)c3c(C)oc(C)c3C)CC2)cn1`, the INHIBITION was 15.6%. Molecule `Cc1cc(CNc2ccnn2C)ccc1-n1cncn1` has an INHIBITION of 62.8%. `Cc1cnn(CC2CCCCN2C(=O)c2ccc3[nH]c(=O)[nH]c3c2)c1` (stereo not drawn) was tested, and the INHIBITION was 39.2%. `CN(C)c1ccc(CN2CCC(C(O)Cc3ccccc3)CC2)cn1` (stereo not drawn) showed an INHIBITION of -42.8%. Work on `CCc1csc(C2CCCN(C(=O)COc3cc(C)on3)C2)n1` (stereo not drawn) yielded an INHIBITION of 46.2%. In the case of `CNC(=O)c1c(C)cccc1NCC(=O)Nc1cc(C)nn1C`, the INHIBITION was 19.1%. In the case of `Cc1nccn1CCN(C)C(=O)c1cn(CC2CCCCC2)nn1`, the INHIBITION was 41.8%. Work on `Cc1ncsc1CCN(C)C(=O)CN1CCCCC1=O` yielded an INHIBITION of 39.4%. In the case of `O=c1[nH]c2cc3c(cc2cc1CN1CCCC1c1ccccn1)CCC3` (stereo not drawn), the INHIBITION was 56.5%. Work on `Cc1ccsc1CN(Cc1cccnc1)C1CC(C)(C)NC(C)(C)C1` yielded an INHIBITION of 33.7%. `CCn1ccc(NC(=O)CN2C(=O)C(C)(C)c3ccccc32)n1` showed an INHIBITION of 23.1%. `O=c1oc2ccccc2n1CCN(CC1CCOC1)C1CC1` (stereo not drawn) showed an INHIBITION of 51.3%. With `CN(CC1CCN(CCO)CC1)CC(O)c1ccc(F)cc1` (stereo not drawn) the INHIBITION was 34.1%. For `Cc1cc(C2CCC2)nc(NCC(C)(C)CO)n1`, the INHIBITION was -7.53%. `COc1ccccc1OCCN(C)c1cc(C)nc(N)n1` gave an INHIBITION of 26.3%. `COCCOCC(=O)N1CCC(O)(c2ccc3nc(C)ccc3c2)CC1` was tested, and the INHIBITION was -18.5%. With `Fc1ccc(OCCCNC2=NCCCN2)cc1` the INHIBITION was 35.4%. `Cc1c[nH]c(CN2CCCCC2CCc2cccc(O)c2)c(C)c1=O` (stereo not drawn) gave an INHIBITION of 39.9%. Work on `CC(C)[C@H](C)NC1CCN(c2ccc(-c3cscn3)cc2)CC1` yielded an INHIBITION of 81.4%. `O=C(O)CCC(=O)Nc1nn(Cc2ccccc2Cl)cc1Cl` gave an INHIBITION of 19.3%. With `CCOc1cc(CNc2cc(-c3nc(C)no3)ccn2)ccc1OC` the INHIBITION was 1.84%. In the case of `CC1COCCN1c1ncnc2sccc12` (stereo not drawn), the INHIBITION was 49.1%. For `COCCN(C)C[C@@H]1CN(C(=O)c2ccc(OC)c(F)c2)C[C@@H]1CO`, the INHIBITION was 0.29%. In the case of `NCCc1cn(Cc2ccccn2)c2ccccc12`, the INHIBITION was -18.2%. In the case of `CC(C)(C)C(=O)NCCn1ccc(-c2ccncc2)n1`, the INHIBITION was 11.9%. `CCSc1ncc(Cl)c(C(=O)NC(CCSC)C(=O)O)n1` (stereo not drawn) showed an INHIBITION of 15.9%. `COC(=O)c1cccc(C(=O)N2CCN(c3cc(Cl)ccc3C)CC2)n1` was tested, and the INHIBITION was 66.4%. For `Cc1ccc(C(=O)N2CCCC(c3cc(C(F)(F)F)[nH]n3)C2)o1` (stereo not drawn), the INHIBITION was 54.4%. `CCc1cnc(N)nc1N[C@@H](C)c1ncccc1C` was tested, and the INHIBITION was 3.96%. Work on `CN(CCC(F)(F)F)C(=O)c1nc(S(C)(=O)=O)n2ccccc12` yielded an INHIBITION of 12.6%. In the case of `CCN(Cc1cccs1)C(=O)c1ccc(=O)n(C)c1`, the INHIBITION was 28.7%. `CCN(C)C[C@@H]1CN(C(=O)c2cc(-c3ccc(F)cc3)n[nH]2)C[C@@H]1CO` was tested, and the INHIBITION was 43.9%. With `O=C1CC2(CCCCN2C(=O)c2ccccc2)CN1CC1CC1` (stereo not drawn) the INHIBITION was 29.7%. In the case of `CCOC(=O)CSc1nnc([C@@H](N)C(C)CC)o1` (stereo partly drawn), the INHIBITION was -30.6%. `N#Cc1ccsc1NC(=O)CCN1CCn2c(nnc2C2CC2)C1` gave an INHIBITION of -25.9%. `CCOC(=O)c1nc(COc2c(C)occc2=O)no1` gave an INHIBITION of 41.7%. Work on `CC1(C)CN=C(N2CCN(CCCN3CCOCC3)CC2)S1` yielded an INHIBITION of 89.6%. `CCOCCCn1c(NC(=O)c2cnn(C)c2)nc2ccccc21` was tested, and the INHIBITION was -4.73%. For `O=C(c1cc2c(s1)CCC2)N1CCC(c2cnccn2)CC1`, the INHIBITION was 28.5%. `O=C(NC1CC1)C1[C@H]2CN(Cc3ccc(-c4cc[nH]n4)s3)C[C@@H]12` (stereo partly drawn) was tested, and the INHIBITION was 33.3%. For `Cn1ncc2c(N3CCS(=O)(=O)CC3)nc(-c3cccnc3)nc21`, the INHIBITION was 35%. Molecule `O[C@@]1(Cn2cnc(Cl)c2Cl)CCCN2CCCC[C@@H]21` has an INHIBITION of 40.3%. `COc1ccc(C(C)NCc2ccc(OC)c(OC)c2OC)cc1F` (stereo not drawn) showed an INHIBITION of 67.1%. `O=c1[nH]c2cn(-c3cccc(Cl)c3)c(=O)n2[nH]1` showed an INHIBITION of -14.9%. `Cc1cc2ccccc2n1CC(=O)NC(C)C(=O)N1CCOCC1` (stereo not drawn) was tested, and the INHIBITION was -7.83%. `Cc1ncsc1C(=O)N1CC[C@@]2(O)CCN(C(=O)N3CCCC3)C[C@H]2C1` showed an INHIBITION of 65.7%. `CCN1CCN(c2nsc(-c3cccnc3)c2C#N)CC1` gave an INHIBITION of 36.6%. For `Cn1nnnc1SCC1(O)CCCCC1`, the INHIBITION was 1.74%. Work on `COCCN1CC(=O)c2sc(NCc3ccccc3)nc2C1` yielded an INHIBITION of -0.371%. `Cc1cc(C)nc(C2CCN(c3ccncn3)C2)n1` (stereo not drawn) gave an INHIBITION of 36.9%. In the case of `CC(NC(=O)NCCCN(C)S(C)(=O)=O)c1cccnc1` (stereo not drawn), the INHIBITION was -9.37%. `O=C(Cc1cccnc1)N1CCC2(CC1)CCN(C1CCOCC1)C2` showed an INHIBITION of -3.19%. `Cc1cc(CNC2CCc3nc(C(C)C)nn3C2)on1` (stereo not drawn) showed an INHIBITION of 11.3%. Work on `Cc1cnn(CC2CCCN2CC(=O)NC2CCOCC2)c1` (stereo not drawn) yielded an INHIBITION of 15.3%. Molecule `CNC(=O)Cc1ccc(NC(=O)NCc2nc(C)sc2C)cc1` has an INHIBITION of 52.2%. For `CCC1=NC2(CCC(C(=O)Nc3ccc(C)nc3)CC2)C(=O)N1C` (stereo not drawn), the INHIBITION was 64.3%. `COc1ccc(CS(=O)(=O)CC(=O)NCc2ccccc2F)cc1F` gave an INHIBITION of 40.3%. Work on `O=C(CC1COCCN1)N1CCCN(C2Cc3ccccc3C2)CC1` (stereo not drawn) yielded an INHIBITION of -22.1%. `CCc1cc(CNC(=O)Nc2cc(F)cc(N3CCCC3)c2)on1` was tested, and the INHIBITION was 38.3%. `O=C(NC1CCN(c2cc(-n3ccnc3)ncn2)CC1)c1ccncc1` gave an INHIBITION of 69.1%. Work on `O=C(CCCNC(=O)c1cnccn1)Nc1ncc[nH]1` yielded an INHIBITION of 56.3%. With `COCCn1c(=O)n(Cc2ccccc2C)c2cc(C(=O)O)ccc21` the INHIBITION was 29%. `CCc1nc(C2CCCN2CCCS(=O)(=O)c2ccccc2)no1` (stereo not drawn) gave an INHIBITION of 51.2%. In the case of `CC(=O)NS(=O)(=O)c1ccc2c(c1)N(C)CCC2`, the INHIBITION was -56.6%.
